# Results as given in publication PMC5795388.
# What was measured:
# Test in all cases: cross-link between two proteins; cross-linking mass spectrometry
# [1] = target: Mitochondrial fission regulator 1-like (UniProt Q9CWE0)
# [2] = target: Cytochrome b-c1 complex subunit 8 (UniProt Q9CQ69)
# [3] = target: NADH dehydrogenase [ubiquinone] 1 beta subcomplex subunit 10 (UniProt Q9DCS9)
# [4] = target: Cytochrome b-c1 complex subunit 7 (UniProt Q9D855)
# [5] = target: MICOS complex subunit Mic19 (UniProt Q9CRB9)
# [6] = target: MICOS complex subunit Mic60 (UniProt Q8CAQ8)
# [7] = target: Cytochrome b-c1 complex subunit 1, mitochondrial (UniProt Q9CZ13)
# [8] = target: NADH dehydrogenase [ubiquinone] 1 alpha subcomplex subunit 9, mitochondrial (UniProt Q9DC69)
# [9] = target: Heat shock protein 75 kDa, mitochondrial (UniProt Q9CQN1)
# [10] = target: Dihydrolipoyllysine-residue succinyltransferase component of 2-oxoglutarate dehydrogenase complex, mitochondrial (UniProt Q9D2G2)
# [11] = target: ATP synthase peripheral stalk subunit d, mitochondrial (UniProt Q9DCX2)
# [12] = target: Double-stranded RNA-binding protein Staufen homolog 1 (UniProt Q9Z108)
# [13] = target: ADP/ATP translocase 1 (UniProt P48962)
# [14] = target: Cytochrome b-c1 complex subunit 6, mitochondrial (UniProt P99028)
# [15] = target: Cytochrome c oxidase subunit 6C (UniProt Q9CPQ1)
# [16] = target: Cytochrome c oxidase subunit 7B, mitochondrial (UniProt P56393)
# [17] = target: Cytochrome c oxidase subunit FA4 (UniProt Q62425)
# [18] = target: FAST kinase domain-containing protein 2, mitochondrial (UniProt Q922E6)
# [19] = target: Methylglutaconyl-CoA hydratase, mitochondrial (UniProt Q9JLZ3)
# [20] = target: NADH dehydrogenase [ubiquinone] flavoprotein 1, mitochondrial (UniProt Q91YT0)
# [21] = target: Protein FAM162A (UniProt Q9D6U8)
# [22] = target: MICOS complex subunit Mic26 (UniProt Q9DCZ4)
# [23] = target: Cytochrome b-c1 complex subunit Rieske, mitochondrial (UniProt Q9CR68)
# [24] = target: Cytochrome c1, heme protein, mitochondrial (UniProt Q9D0M3)
# [25] = target: Cytochrome b-c1 complex subunit 2, mitochondrial (UniProt Q9DB77)
# [26] = target: ATP synthase peripheral stalk subunit F6, mitochondrial (UniProt P97450)
# [27] = target: Mitochondrial import inner membrane translocase subunit Tim9 (UniProt Q9WV98)
# [28] = target: NADH dehydrogenase [ubiquinone] 1 alpha subcomplex subunit 13 (UniProt Q9ERS2)
# [29] = target: Methylmalonic aciduria type A homolog, mitochondrial (UniProt Q8C7H1)
# [30] = target: Isocitrate dehydrogenase [NAD] subunit alpha, mitochondrial (UniProt Q9D6R2)
# [31] = target: Succinate dehydrogenase [ubiquinone] iron-sulfur subunit, mitochondrial (UniProt Q9CQA3)
# [32] = target: Apoptosis-inducing factor 1, mitochondrial (UniProt Q9Z0X1)
# [33] = target: Cytochrome b-c1 complex subunit 9 (UniProt Q8R1I1)
# [34] = target: ATP synthase F(0) complex subunit g, mitochondrial (UniProt Q9CPQ8)
# [35] = target: ATP synthase peripheral stalk subunit OSCP, mitochondrial (UniProt Q9DB20)
# [36] = target: Dynamin-like GTPase OPA1, mitochondrial (UniProt P58281)
# [37] = target: Mitochondrial import inner membrane translocase subunit TIM14 (UniProt Q9CQV7)
# [38] = target: NADH-ubiquinone oxidoreductase 75 kDa subunit, mitochondrial (UniProt Q91VD9)
# [39] = target: 2-oxoglutarate dehydrogenase complex component E1 (UniProt Q60597)
# [40] = target: DnaJ homolog subfamily C member 11 (UniProt Q5U458)
# [41] = target: NADH dehydrogenase [ubiquinone] 1 beta subcomplex subunit 8, mitochondrial (UniProt Q9D6J5)
# NADH dehydrogenase [ubiquinone] 1 beta subcomplex subunit 10, sequence (Q9DCS9 whole entry, one chain of several): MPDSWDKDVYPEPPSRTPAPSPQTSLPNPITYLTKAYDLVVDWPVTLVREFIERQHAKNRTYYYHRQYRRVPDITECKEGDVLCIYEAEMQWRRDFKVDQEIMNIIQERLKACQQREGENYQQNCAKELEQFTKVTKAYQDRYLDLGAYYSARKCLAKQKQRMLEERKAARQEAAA
# ATP synthase peripheral stalk subunit d, mitochondrial, sequence (Q9DCX2 whole entry): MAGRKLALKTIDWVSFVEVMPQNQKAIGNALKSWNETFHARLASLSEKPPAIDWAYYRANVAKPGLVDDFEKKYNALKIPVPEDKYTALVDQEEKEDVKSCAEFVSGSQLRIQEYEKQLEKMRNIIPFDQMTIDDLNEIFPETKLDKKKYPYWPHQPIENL
# Cytochrome b-c1 complex subunit 1, mitochondrial, sequence (Q9CZ13 whole entry, one chain of several): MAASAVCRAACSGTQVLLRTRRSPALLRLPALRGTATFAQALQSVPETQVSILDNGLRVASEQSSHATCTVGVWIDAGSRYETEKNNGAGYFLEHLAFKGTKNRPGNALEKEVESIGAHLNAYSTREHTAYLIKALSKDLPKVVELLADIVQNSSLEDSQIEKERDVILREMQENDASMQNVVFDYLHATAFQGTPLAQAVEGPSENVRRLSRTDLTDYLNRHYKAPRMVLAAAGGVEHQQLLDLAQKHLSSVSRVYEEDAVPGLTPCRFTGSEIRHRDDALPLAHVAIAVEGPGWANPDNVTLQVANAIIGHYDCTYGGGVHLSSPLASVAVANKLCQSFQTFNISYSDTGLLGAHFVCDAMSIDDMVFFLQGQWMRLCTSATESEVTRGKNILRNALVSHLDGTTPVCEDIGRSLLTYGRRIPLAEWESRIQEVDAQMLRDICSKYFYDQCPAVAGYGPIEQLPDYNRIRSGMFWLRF
# Cytochrome c oxidase subunit 6C, sequence (Q9CPQ1 whole entry): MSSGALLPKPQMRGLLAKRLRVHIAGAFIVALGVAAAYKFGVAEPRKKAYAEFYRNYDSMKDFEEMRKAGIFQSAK
# Cytochrome c oxidase subunit 7B, mitochondrial, sequence (P56393 whole entry): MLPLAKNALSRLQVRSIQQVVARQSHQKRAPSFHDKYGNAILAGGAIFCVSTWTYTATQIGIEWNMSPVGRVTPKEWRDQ
# Dihydrolipoyllysine-residue succinyltransferase component of 2-oxoglutarate dehydrogenase complex, mitochondrial, sequence (Q9D2G2 whole entry, one chain of several): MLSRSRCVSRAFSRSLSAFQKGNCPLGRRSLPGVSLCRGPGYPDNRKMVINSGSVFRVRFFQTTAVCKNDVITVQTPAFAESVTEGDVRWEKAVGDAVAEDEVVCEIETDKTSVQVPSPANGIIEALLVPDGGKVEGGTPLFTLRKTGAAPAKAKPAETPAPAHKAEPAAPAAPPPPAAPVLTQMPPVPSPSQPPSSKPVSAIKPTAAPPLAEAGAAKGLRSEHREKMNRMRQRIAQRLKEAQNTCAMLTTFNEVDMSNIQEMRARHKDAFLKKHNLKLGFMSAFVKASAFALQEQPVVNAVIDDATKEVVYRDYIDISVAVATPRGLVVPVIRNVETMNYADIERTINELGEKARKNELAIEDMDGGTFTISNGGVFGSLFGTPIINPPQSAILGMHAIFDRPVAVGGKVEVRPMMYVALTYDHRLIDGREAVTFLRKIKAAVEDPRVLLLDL
# Protein FAM162A, sequence (Q9D6U8 whole entry): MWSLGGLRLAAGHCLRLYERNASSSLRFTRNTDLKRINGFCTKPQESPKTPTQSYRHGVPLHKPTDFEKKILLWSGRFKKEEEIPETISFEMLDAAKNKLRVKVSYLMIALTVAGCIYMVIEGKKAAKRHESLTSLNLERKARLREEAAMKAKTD
# Cytochrome b-c1 complex subunit 6, mitochondrial, sequence (P99028 whole entry, one chain of several): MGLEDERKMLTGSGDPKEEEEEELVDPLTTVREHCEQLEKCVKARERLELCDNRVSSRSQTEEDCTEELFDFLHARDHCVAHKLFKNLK
# Cytochrome c oxidase subunit FA4, sequence (Q62425 whole entry, the tested form may be a part): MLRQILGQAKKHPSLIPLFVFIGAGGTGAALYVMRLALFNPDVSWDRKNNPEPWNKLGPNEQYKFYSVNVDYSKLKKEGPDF
# ATP synthase peripheral stalk subunit F6, mitochondrial, sequence (P97450 whole entry): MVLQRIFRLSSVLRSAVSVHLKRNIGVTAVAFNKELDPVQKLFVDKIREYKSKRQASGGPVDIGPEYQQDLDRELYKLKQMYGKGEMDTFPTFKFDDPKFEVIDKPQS
# Mitochondrial import inner membrane translocase subunit TIM14, sequence (Q9CQV7 whole entry): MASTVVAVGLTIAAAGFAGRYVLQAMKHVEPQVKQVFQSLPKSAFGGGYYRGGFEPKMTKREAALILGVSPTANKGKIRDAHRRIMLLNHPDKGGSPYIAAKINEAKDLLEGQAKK
# Heat shock protein 75 kDa, mitochondrial, sequence (Q9CQN1 whole entry): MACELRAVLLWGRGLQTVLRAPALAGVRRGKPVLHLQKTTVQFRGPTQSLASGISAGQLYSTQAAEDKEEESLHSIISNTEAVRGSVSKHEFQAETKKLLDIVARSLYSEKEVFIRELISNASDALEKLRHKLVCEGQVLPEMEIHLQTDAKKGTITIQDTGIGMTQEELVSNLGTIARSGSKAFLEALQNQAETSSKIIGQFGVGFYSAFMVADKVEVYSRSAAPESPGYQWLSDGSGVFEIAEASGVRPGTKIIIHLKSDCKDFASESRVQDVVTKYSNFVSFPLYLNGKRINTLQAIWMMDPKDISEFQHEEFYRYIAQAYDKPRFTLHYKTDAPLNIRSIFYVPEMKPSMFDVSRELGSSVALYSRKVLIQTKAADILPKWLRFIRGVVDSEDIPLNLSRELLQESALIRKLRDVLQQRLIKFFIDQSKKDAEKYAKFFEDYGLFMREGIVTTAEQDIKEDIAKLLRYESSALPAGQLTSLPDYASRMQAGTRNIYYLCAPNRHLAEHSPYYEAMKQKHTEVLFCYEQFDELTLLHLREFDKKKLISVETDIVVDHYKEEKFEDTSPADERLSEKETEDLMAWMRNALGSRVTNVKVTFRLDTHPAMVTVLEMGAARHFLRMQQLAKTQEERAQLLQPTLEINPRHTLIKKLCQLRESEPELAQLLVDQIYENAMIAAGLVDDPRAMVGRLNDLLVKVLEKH
# MICOS complex subunit Mic26, sequence (Q9DCZ4 whole entry, one chain of several): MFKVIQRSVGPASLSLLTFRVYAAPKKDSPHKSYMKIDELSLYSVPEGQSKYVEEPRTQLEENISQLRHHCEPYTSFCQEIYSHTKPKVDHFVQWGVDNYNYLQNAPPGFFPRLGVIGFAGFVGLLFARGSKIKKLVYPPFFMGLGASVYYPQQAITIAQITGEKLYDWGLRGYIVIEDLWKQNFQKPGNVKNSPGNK
# Cytochrome b-c1 complex subunit 9, sequence (Q8R1I1 whole entry, one chain of several): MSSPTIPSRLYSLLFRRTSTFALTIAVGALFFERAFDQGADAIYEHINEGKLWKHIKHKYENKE
# 2-oxoglutarate dehydrogenase complex component E1, sequence (Q60597 whole entry, one chain of several): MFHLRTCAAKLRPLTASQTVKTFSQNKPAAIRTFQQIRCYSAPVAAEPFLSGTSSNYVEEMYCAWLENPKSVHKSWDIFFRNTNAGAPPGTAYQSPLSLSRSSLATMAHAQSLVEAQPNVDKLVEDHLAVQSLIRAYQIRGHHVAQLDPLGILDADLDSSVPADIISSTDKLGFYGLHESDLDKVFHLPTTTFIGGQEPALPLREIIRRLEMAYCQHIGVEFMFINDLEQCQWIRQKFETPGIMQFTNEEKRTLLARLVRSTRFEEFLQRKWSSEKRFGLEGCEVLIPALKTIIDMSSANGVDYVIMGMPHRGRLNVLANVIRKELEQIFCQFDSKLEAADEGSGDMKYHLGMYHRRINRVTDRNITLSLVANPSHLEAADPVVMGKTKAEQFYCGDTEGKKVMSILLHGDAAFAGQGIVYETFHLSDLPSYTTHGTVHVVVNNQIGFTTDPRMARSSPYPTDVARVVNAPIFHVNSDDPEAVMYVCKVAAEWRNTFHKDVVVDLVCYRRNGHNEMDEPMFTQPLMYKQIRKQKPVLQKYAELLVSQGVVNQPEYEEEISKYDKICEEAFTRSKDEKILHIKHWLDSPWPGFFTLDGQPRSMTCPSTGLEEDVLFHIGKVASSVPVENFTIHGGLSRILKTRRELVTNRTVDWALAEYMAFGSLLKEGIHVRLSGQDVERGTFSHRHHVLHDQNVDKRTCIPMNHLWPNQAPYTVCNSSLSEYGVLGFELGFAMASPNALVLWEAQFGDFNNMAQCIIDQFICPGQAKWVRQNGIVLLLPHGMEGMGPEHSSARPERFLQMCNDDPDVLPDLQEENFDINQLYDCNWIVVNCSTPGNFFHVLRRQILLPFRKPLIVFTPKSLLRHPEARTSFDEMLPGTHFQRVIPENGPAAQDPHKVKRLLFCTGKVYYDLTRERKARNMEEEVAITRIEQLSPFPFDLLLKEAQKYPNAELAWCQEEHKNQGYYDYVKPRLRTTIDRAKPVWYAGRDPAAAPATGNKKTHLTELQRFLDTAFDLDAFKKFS
# NADH-ubiquinone oxidoreductase 75 kDa subunit, mitochondrial, sequence (Q91VD9 whole entry): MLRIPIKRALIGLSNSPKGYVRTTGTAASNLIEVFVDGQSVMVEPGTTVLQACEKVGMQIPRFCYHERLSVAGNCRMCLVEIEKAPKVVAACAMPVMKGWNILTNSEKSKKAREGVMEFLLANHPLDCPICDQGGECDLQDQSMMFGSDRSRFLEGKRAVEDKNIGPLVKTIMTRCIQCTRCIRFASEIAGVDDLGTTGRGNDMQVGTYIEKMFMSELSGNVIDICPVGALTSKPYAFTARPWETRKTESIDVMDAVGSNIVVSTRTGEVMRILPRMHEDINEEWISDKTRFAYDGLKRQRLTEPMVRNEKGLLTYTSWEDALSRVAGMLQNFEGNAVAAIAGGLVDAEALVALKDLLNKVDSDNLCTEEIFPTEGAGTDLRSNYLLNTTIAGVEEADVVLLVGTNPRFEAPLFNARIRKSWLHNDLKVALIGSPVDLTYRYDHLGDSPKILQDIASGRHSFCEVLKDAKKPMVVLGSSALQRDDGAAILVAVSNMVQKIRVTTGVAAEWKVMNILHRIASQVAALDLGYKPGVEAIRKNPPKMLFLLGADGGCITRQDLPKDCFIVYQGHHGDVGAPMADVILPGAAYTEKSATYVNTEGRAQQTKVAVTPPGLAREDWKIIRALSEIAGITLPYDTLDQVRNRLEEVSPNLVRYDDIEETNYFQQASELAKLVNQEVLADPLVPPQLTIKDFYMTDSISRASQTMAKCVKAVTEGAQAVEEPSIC
# ATP synthase F(0) complex subunit g, mitochondrial, sequence (Q9CPQ8 whole entry, one chain of several): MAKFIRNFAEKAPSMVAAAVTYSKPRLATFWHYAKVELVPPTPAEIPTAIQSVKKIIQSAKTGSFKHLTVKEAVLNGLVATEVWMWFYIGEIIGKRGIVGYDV
substance,measurement,setting,value
"Mitochondrial Rho GTPase 1, Q8BG51",listed as a hit,[1],yes
"Cytochrome b-c1 complex subunit 6, mitochondrial, P99028",listed as a hit,[2],yes
same,listed as a hit,[3],yes
"Cytochrome b, P00158",listed as a hit,[4],yes
"NADH dehydrogenase [ubiquinone] 1 beta subcomplex subunit 4, Q9CQC7",listed as a hit,[3],yes
"MICOS complex subunit Mic27, Q78IK4",listed as a hit,[5],yes
same,listed as a hit,[6],yes
"Succinate dehydrogenase [ubiquinone] flavoprotein subunit, mitochondrial, Q8K2B3",listed as a hit,[7],yes
"StAR-related lipid transfer protein 7, mitochondrial, Q8R1R3",listed as a hit,[8],yes
"Stress-70 protein, mitochondrial, P38647",listed as a hit,[9],yes
"Alpha-ketoglutarate dehydrogenase component 4, Q9CQX8",listed as a hit,[10],yes
"ATP synthase F(0) complex subunit 8, P03930",listed as a hit,[11],yes
"Acetyl-CoA acetyltransferase, mitochondrial, Q8QZT1",listed as a hit,[12],yes
"Cytochrome c oxidase subunit 4 isoform 1, mitochondrial, P19783",listed as a hit,[13],yes
same,listed as a hit,[14],yes
same,listed as a hit,[15],yes
same,listed as a hit,[16],yes
same,listed as a hit,[17],yes
same,listed as a hit,[18],yes
same,listed as a hit,[19],yes
same,listed as a hit,[20],yes
"Cytochrome c oxidase subunit 6C, Q9CPQ1",listed as a hit,[21],yes
"Cytochrome c, somatic, P62897",listed as a hit,[15],yes
"2-oxoglutarate dehydrogenase complex component E1, Q60597",listed as a hit,[10],yes
"NADH dehydrogenase [ubiquinone] 1 beta subcomplex subunit 8, mitochondrial, Q9D6J5",listed as a hit,[3],yes
"MICOS complex subunit Mic60, Q8CAQ8",listed as a hit,[22],yes
"Cytochrome b-c1 complex subunit 8, Q9CQ69",listed as a hit,[23],yes
same,listed as a hit,[24],yes
"Cytochrome c1, heme protein, mitochondrial, Q9D0M3",listed as a hit,[25],yes
"Malate dehydrogenase, mitochondrial, P08249",listed as a hit,[26],yes
same,listed as a hit,[11],yes
same,listed as a hit,[7],yes
"Mitochondrial import inner membrane translocase subunit Tim10, P62073",listed as a hit,[27],yes
"NADH dehydrogenase [ubiquinone] 1 alpha subcomplex subunit 8, Q9DCJ5",listed as a hit,[28],yes
"Methylmalonyl-CoA mutase, mitochondrial, P16332",listed as a hit,[29],yes
"Trifunctional enzyme subunit alpha, mitochondrial, Q8BMS1",listed as a hit,[11],yes
"Aspartate aminotransferase, mitochondrial, P05202",listed as a hit,[7],yes
same,listed as a hit,[30],yes
"ATP synthase F(0) complex subunit g, mitochondrial, Q9CPQ8",listed as a hit,[31],yes
"Cytochrome c oxidase subunit FA4, Q62425",listed as a hit,[32],yes
"Cytochrome c oxidase subunit 7B, mitochondrial, P56393",listed as a hit,[33],yes
same,listed as a hit,[17],yes
"ADP/ATP translocase 1, P48962",listed as a hit,[34],yes
same,listed as a hit,[35],yes
same,listed as a hit,[14],yes
same,listed as a hit,[15],yes
same,listed as a hit,[16],yes
same,listed as a hit,[36],yes
same,listed as a hit,[21],yes
"Mitochondrial import inner membrane translocase subunit TIM16, Q9CQV1",listed as a hit,[37],yes
"NADH dehydrogenase [ubiquinone] iron-sulfur protein 6, mitochondrial, P52503",listed as a hit,[38],yes
"Dihydrolipoyl dehydrogenase, mitochondrial, O08749",listed as a hit,[39],yes
"Metaxin-2, O88441",listed as a hit,[40],yes
"NADH dehydrogenase [ubiquinone] 1 beta subcomplex subunit 11, mitochondrial, O09111",listed as a hit,[41],yes
